# Compound activity: PubChem, National Center for Advancing Translational Sciences (NCATS)
# NS1 inh: qHTS Assay for Inhibitors of Influenza NS1 Protein Function; Potency, µM (titrated, usually from 46.1 µM); 0.4% of 270,000 active; AID 2326, 2010; calls by dose curve; note: actives are rising curves; nearly all actives have a fitted effect of over 50% in size
#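 A cell-based growth assay was used: compounds that relieve NS1-induced slow growth of budding yeast raise OD600. Assay medium was yeast nitrogen base with ammonium sulphate and -URA supplement, pH 6.0, with 2% galactose.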
# Pf growth 48h: Primary qHTS for delayed death inhibitors of the malarial parasite plastid, 48 hour incubation | AID 504832, 2011 | 5.9% of 310,000 active | P. falciparum luciferase growth in erythrocytes, 48 h | Potency, µM (doses to about 28.7 µM), most hits filed as inhibitors
#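 Firefly luciferase activity from engineered P. falciparum reports growth; inhibitors lower the luminescent signal. Cultures contained 2% hematocrit erythrocytes at 0.1% final parasitemia.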
# Pf growth 96h: Primary qHTS for delayed death inhibitors of the malarial parasite plastid, 96 hour incubation | P. falciparum luciferase reporter growth, 96 h | Potency, µM (top dose mostly 28.7 µM), most hits filed as inhibitors | 6.9% of 320,000 active
#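 Two-generation exposure (96 h) targets delayed-death phenotype. Reporter parasites carrying integrated firefly luciferase, in red cells at 2% hematocrit and 0.05% parasitemia final, kept at 37 C, 5% CO2; luminescence loss indicates inhibition.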
# Shiga toxin inh: A qHTS for Small Molecule Inhibitors of Shiga Toxin. inhibition, % at 38.7 µM. 9.2% of 290,000 active. Vero cells, Shiga toxin protein synthesis inhibition reporter; in the data active = inhibition mostly above about 28%, no sharp cut-off; inactive = mostly below about 43%
# SARS PLP yeast: qHTS of Yeast-based Assay for SARS-CoV PLP. S. cerevisiae expressing SARS-CoV PLpro, growth rescue. Potency, µM (titrated, usually from 32.9 µM), hits mostly activators. 0.19% of 330,000 active; calls by dose curve; note: nearly all actives have a fitted effect of over 55% in size
# CHX counter: Cycloheximide Counterscreen for Small Molecule Inhibitors of Shiga Toxin; 12% of 300,000 active; cell reporter, cycloheximide protein synthesis inhibition counterscreen; max response, %; AID 2314, 2010; in the data active = max response mostly above about 13%, no sharp cut-off; inactive = mostly below about 14%; note: read at 38.3 µM for the half of the compounds with a filed dose
# Numbers stand for hits; 0 = inactive; ? = inconclusive; - = no result shown; [ ] = remark or other dose. Rows were chosen to be rich in hits. Some 21% of all compounds tested hit in one or more screens of this group. Unless noted, calls come from the whole dose curve; as a rule, active = well fitted inhibition curve with a large enough effect; inconclusive = small, poorly fitted or top-dose-only effect, or another doubt; inactive = no such curve, though single readings can be large or run the other way.
SMILES,NS1 inh,Pf growth 48h,Pf growth 96h,Shiga toxin inh,SARS PLP yeast,CHX counter
COc1ccc(-c2[nH]ncc2-c2csc(C)n2)c(O)c1,0,0,?,0,0,0
CCCNC(=O)c1cc2ccccc2c(=O)o1,0,0,0,57,0,21
COc1ccc(N(S(=O)(=O)c2ccccc2)S(=O)(=O)c2ccccc2)c(N)c1,-,?,0,-,0,-
O=C(Nc1nccs1)c1cc2c(s1)-c1ccccc1OC2,0,-,0,71,0,21
Cc1ccc(-c2nc(N=Nc3ccc(O)cc3)n[nH]2)cc1,0,0,0,105,0,49
CCN1CCN(Cc2ccc(NC(=O)c3cc(NC(=O)c4ccno4)cc(OC)c3)cc2C(F)(F)F)CC1,0,?,0.828µM,0,0,0
COc1ccc(-n2nc(C(=O)NCC(=O)Nc3ccccn3)c3ccccc3c2=O)cc1,0,0,0,0,0,0
CC(/C=C/c1ccc(OCc2ccccc2)cc1)=N\O,0,0,0,77,0,60
COc1ccc(C(=O)NCC(=O)c2ccccc2)cc1,0,0,0,-,0,36
COc1cccc(-c2cc(C(=O)Nc3ccccc3SC)no2)c1,0,0,0,35,0,36
COc1ccc(CN2CCN(Cc3cc4ccccc4o3)CC2CCO)cc1C (stereo not drawn),0,0,0,0,0,0
CNc1ccc(Br)cc(C(=O)/C=C/c2cc(OC)ccc2OC)c1=O,?,?,0,0,?,0
Cc1ccc(Nc2nc(N)c([N+](=O)[O-])c(NCc3ccco3)n2)cc1,0,0,12µM,55,0,34
O=C(N/N=C/c1ccc2c(c1)OCO2)C(=O)Nc1ccccc1Cl,0,0,0,0,0,0
O=C(CCn1cccn1)Nc1ccc2c(c1)OCO2,0,0,0,40,0,36
O=S(=O)(/N=C(/Nc1cccc2ccccc12)c1ccccc1)c1ccccc1,0,?,0,0,0,0
COc1ccccc1NS(=O)(=O)c1cccc(C(=O)N2CCCC2)c1,-,-,-,-,0,-
COc1ccccc1OCCC(=O)OCC(=O)Nc1cc(S(=O)(=O)N2CCOCC2)ccc1Cl,-,0,0,0,0,0
CC1CCN(c2nc(-c3ccncc3)nc3ccccc23)CC1,0,4.1µM,4.7µM,0,0,0
COc1ccccc1NCc1nnc(-c2ccccc2)o1,0,0,0,0,0,20
CCOC(=O)C(NC(=O)c1ccc(OC)cc1)(N1CCCC1=O)C(F)(F)F (stereo not drawn),0,0,0,0,0,0
COc1cccc(NC(=S)N2CCN(C)CC2)c1,0,?,0,0,0,0
CCOC(=O)c1[nH]cnc1C(=O)NC(C)C,0,0,?,0,0,0
c1cc2c(cc1-n1cnnn1)OCO2,0,0,0,0,0,0
COc1ccc(CNC(=O)c2n[nH]c3ccccc23)cc1OC,-,0,0,0,0,0
SMILES,NS1 inh,Pf growth 48h,Pf growth 96h,Shiga toxin inh,SARS PLP yeast,CHX counter
Cc1ccc(N(CC(=O)NC2CCCC2)C(=O)c2nsc(Cl)c2Cl)cc1,0,0,?,29,0,30
Cc1cccc(NC(=O)NCCc2ccc(Cl)cc2)c1,0,?,0,0,0,0
O=c1c2ccccc2c(C=Nc2ccccc2O)c(O)n1-c1nccs1,0,13.1µM,?,0,0,0
O=C(O)Cn1c(C(F)(F)F)nc2ccccc21,0,0,0,0,-,0
O=C(Nc1ccn(Cc2ccc(Cl)cc2)n1)c1ccccc1,-,0,0[5.75 µM],90.4,0,20.6
O=[N+]([O-])c1ccc2c(c1)C(N1CCOCC1)/C(=C/COc1ccc3ccccc3c1Br)O2 (stereo not drawn),?,6.57µM,?,0,0,0
CCCCn1c(N)c(N(C)C(=O)c2cc3c(F)cccc3s2)c(=O)[nH]c1=O,-,-,-,-,0,-
CCC(Sc1nc2c(c(=O)n1CC)SC(C)C2)C(=O)OC (stereo not drawn),0,?,0.37µM,0,0,0
Cc1cccc(N(CC(=O)NCc2ccccc2)C(=O)CCC(=O)Nc2nccs2)c1,0,0,0,0,0,0
CCOc1ccc(Nc2nc(N)nc(CSC(=S)N3CCOCC3)n2)cc1,0,0,0,0,0,44.2
CC(=O)c1cccc(NC(=O)C2CCN(C(=O)c3cccs3)CC2)c1,0,0,?,0,0,0
